The source of these data is PubChem BioAssay AID686978 (National Center for Advancing Translational Sciences (NCATS), 2013).

Among all 420,000 compounds or so, about 64,000 (15%) were called active. About 27% were inconclusive and are not listed. Calls follow the shape of the dose curve; as a rule, active = well fitted inhibition curve with a large enough effect; inconclusive = small, poorly fitted or top-dose-only effect; inactive = flat fitted curve, though single readings scatter. Only a sample is shown. Entries that show only a call come without a potency.
Potency is read from the fitted curve at half-maximal effect.

A short description of the test: qHTS for Inhibitors of human tyrosyl-DNA phosphodiesterase 1 (TDP1): qHTS in cells in absence of CPT. Also: nearly all actives have a fitted effect of over 55% in size. To be noted: DT40 Tdp1-/- hTDP1 cells, no CPT, ATP luminescence, 48 h; activity change, negative = growth inhibition: at 46.2 µM (top of the series). Summed up:
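Seeded 400 DT40-hTDP1 cells/well (vehicle DMSO, no 20 nM CPT); pinned compounds; ≥48 hr at 37 °C; CellTiter-Glo luminescence as viability measure.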
For `COc1cc2c(cc1CNC[C@H]1O[C@@H](n3cnc(C(N)=O)n3)[C@H](O)[C@@H]1O)OCO2`, the Potency entry is “inactive”.

Consider `CCC(C)NC(=O)Cn1c(=O)n(-c2ccc(Cl)cc2)c(=O)c2c3c(sc21)CCCC3` (centres undefined), for which the Potency entry was “inactive”.

On to `O=C(O)c1[nH]c2ccccc2c1C(c1cccc(O)c1)c1c(C(=O)O)[nH]c2ccccc12`, for which the Potency entry was “inactive”.

As for `COC(=O)C(C)n1cnc2c(nnn2-c2ccc(F)cc2)c1=O` (centres undefined), the Potency result was “inactive”.

`COc1ccc(S(=O)(=O)N2CCN(c3cnccn3)CC2)cc1`: the Potency entry was “inactive”.

Consider `O=C1CSC(c2cccc(F)c2)N1c1ccccc1F` (centres undefined), for which the Potency result is “inactive”.

For `COc1cc(NS(=O)(=O)c2ccc3c(c2)OCC(C(=O)N2CCCC2)O3)cc(OC)c1` (centres undefined), the Potency was 20.6 µM (active).

Consider `COC(=O)c1cc(NC(=O)CN2CCC(C(N)=O)(N3CCCCC3)CC2)cc(C(=O)OC)c1`, for which the Potency entry is “inactive”.

`O=C(O)c1ccc(NN=CC2=C(N3CCOCC3)/C(=C/c3ccccc3)CC2)cc1`: the Potency was 3.26 µM (active).

`Cc1nnc(SCc2cc(=O)[nH]c(N3CCN(Cc4ccccc4)CC3)n2)s1`: the Potency entry was “inactive”.

For `CC(C)Cc1cc(C(=O)Nc2cc(Br)ccc2O)no1`, the Potency is 14.6 µM (active).

Consider `CN1C(=O)c2ccc(NC(=O)C3CCCCC3)cc2C1=O`, for which the Potency result is “inactive”.

As to `Cc1ccc(NC(=O)COc2ccc(/C=C3/NC(=O)NC3=O)cc2)cc1`, the Potency entry was “inactive”.

Regarding `Cc1cc(C)c2nc(N3CCCC3)c(C#N)cc2c1`, the Potency entry was “inactive”.

Regarding `COc1cc2nc(Cl)nc(NCCO)c2cc1OC`, the Potency entry is “inactive”.

On to `O=C(COC(=O)C12CC3CC(CC(C3)C1)C2)NCc1ccco1`, for which the Potency entry is “inactive”.

Regarding `O=c1cc(CSc2ccc(Cl)cc2)nc(N2CCOCC2)[nH]1`, the Potency result is “inactive”.

As to `CCOC(=O)C1CCN(C(=O)/C=C/c2cc(OC)c(OC)c(OC)c2)CC1`, the Potency result is “inactive”.

Turning to `COC(=O)c1ccc(COc2ccc(C#N)cc2)o1`, the Potency entry was “inactive”.

As for `Cc1ccc2occ(/C=N/NC(=O)c3ccccc3C)c(=O)c2c1`, the Potency was 14.6 µM (active).

Consider `CSc1ccccc1NC(=O)Cc1ccc(Br)cc1`, for which the Potency result is “inactive”.

Consider `CC(C)(C)OC(=O)NNc1c2ccccc2nc2ccccc12`, for which the Potency was 13 µM (active).

For `Cc1ccc(C(=O)Nc2cccc3ncccc23)cc1[N+](=O)[O-]`, the Potency result was “inactive”.

For `Cc1cc(NC(=O)CSCC(=O)NC(C)c2ccccc2)no1` (centres undefined), the Potency entry is “inactive”.

For `Cc1ccc2c(CSc3nncs3)cc(=O)oc2c1`, the Potency entry is “inactive”.

As to `OC(CBr)CN1CCCCC1` (centres undefined), the Potency entry is “inactive”.

Regarding `O=C(OCc1ccccc1F)c1ccc2c(c1)OCCO2`, the Potency entry is “inactive”.

With `O=C(CCN1CCCO1)N1CCCC(N2CCN(c3cccc(C(F)(F)F)c3)CC2)C1` (centres undefined), the Potency result is “inactive”.

As for `CCc1nc(Nc2ccc(NC(C)=O)cc2)c2oc3ccccc3c2n1`, the Potency entry is “inactive”.

On to `CC1CN(C(=O)c2ccccc2NS(=O)(=O)c2cccc([N+](=O)[O-])c2)CC(C)O1` (centres undefined), for which the Potency result is “inactive”.

`CO/N=C(\N)c1ccc([N+](=O)[O-])cc1`: the Potency entry was “inactive”.

Turning to `COc1ccc(CCNc2cc(C)nc3c(-c4ccc(Cl)cc4)c(C)nn23)cc1OC`, the Potency was 18.4 µM (active).

Regarding `CCC(C)(C)NC(=O)CN(C(=O)CCC(=O)Nc1cc(C)ccn1)c1ccc2c(c1)OCCO2`, the Potency result was “inactive”.

For the compound `O=C(Cc1ccc(Br)cc1)N1CCN(c2ccccn2)CC1`, the Potency result is “inactive”.

With `COc1ccccc1OCCOc1ccc(/C=C2\C(=N)N3N=C(C)SC3=NC2=O)cc1`, the Potency entry was “inactive”.

Take `Cc1ccc(S(=O)(=O)Nc2nc3ccccc3nc2N2CCc3ccccc3C2)cc1`: the Potency result is “inactive”.

With `Cc1nc(CNS(=O)(=O)c2cc([N+](=O)[O-])ccc2C)cs1`, the Potency entry is “inactive”.

For the compound `COCC1CCN(C(=O)C2CCC(=O)N(CC3CCCCC3)C2)CC1` (centres undefined), the Potency entry is “inactive”.

With `CC(=O)Nc1cccc(C(=O)OCC(=O)NCc2cc(C)c(O)c(C)c2)c1`, the Potency result was “inactive”.

With `CC(=O)Nc1ccc(NS(=O)(=O)c2ccc3c(c2)NC(=O)CC(=O)N3)cc1`, the Potency result was “inactive”.

With `CCN1CCN(CCCNC(=O)c2cnn(-c3ccc(C)cc3C)c2C2CCN(C(=O)OC(C)(C)C)CC2)CC1`, the Potency was 20.6 µM (active).

In the case of `O=C(NCCC1CCCCN1S(=O)(=O)c1ccc(Cl)cc1)C(=O)NCc1ccco1` (centres undefined), the Potency is 14.6 µM (active).

Turning to `COc1cccc(CNC(=O)CSc2c3c(nc4cc(Cl)ccc24)CCCC3)c1`, the Potency is 14.6 µM (active).

Turning to `Cn1c(N2CCOCC2)c(C=O)c2ccccc21`, the Potency entry is “inactive”.

On to `O=C(CN(C(=O)CNC(=O)c1cccs1)c1cccc(F)c1)NC1CCCCC1`, for which the Potency entry was “inactive”.

For `O=C1C2C3C=CC(C3)C2C(=O)N1c1ccc(-c2nc3ccccc3c(=O)o2)cc1` (centres undefined), the Potency result is “inactive”.

Regarding `CC(=O)Oc1cc2c(C(=O)NCCN3CCOCC3)c(C)oc2c2ccccc12`, the Potency is 16.4 µM (active).

With `Cc1ccc2cc(CN(c3ccc(C)c(C)c3)S(C)(=O)=O)c(=O)[nH]c2c1`, the Potency entry is “inactive”.

As for `CC(=O)N/N=C/c1cc2c(cc1[N+](=O)[O-])OCO2`, the Potency result was “inactive”.

As for `O=C(NC1CC1)c1ccc(-c2ccccc2)cc1`, the Potency is 11.6 µM (active).

As for `COC(=O)c1ccc(CSc2nnc(NC(C)C)s2)cc1`, the Potency entry was “inactive”.

Regarding `COCCNC(=O)c1cc(-c2cccc(Cl)c2)on1`, the Potency entry is “inactive”.

With `CC(C)n1ncc2c(C(=O)Nc3ccc(CC#N)cc3)cc(C3CC3)nc21`, the Potency was 13 µM (active).

On to `CCCn1c(SCC(=O)Nc2ccc(C)c(S(=O)(=O)N3CCOCC3)c2)n[nH]c1=O`, for which the Potency result was “inactive”.

Regarding `O=C(Cc1ccc(NC(=O)C2CCCN(C(=O)CCc3ccccc3)C2)cc1)Nc1ccc(C(=O)N2CCOCC2)cc1` (centres undefined), the Potency was 18.4 µM (active).

`O=C(c1cccc(C(=O)N2CCN(c3ccc(F)cc3)CC2)c1)N1CCN(c2ccc(F)cc2)CC1`: the Potency was 13 µM (active).

With `O=C(Nc1ccncc1)c1cc2ccccc2o1`, the Potency was 8.2 µM (active).

Take `COc1cccc(/C=C2/SC(=S)N(CC(=O)NC3C=CS(=O)(=O)C3)C2=O)c1` (centres undefined): the Potency entry is “inactive”.

For `CC(=O)OCC(COC(C)=O)OC(C)=O`, the Potency result was “inactive”.

As to `CCc1ccc(NC(=O)NC(C)c2ccc3c(c2)OCO3)cc1` (centres undefined), the Potency result is “inactive”.

As to `COC(=O)Nc1ncc(CN2C(=O)c3ccccc3C2=O)s1`, the Potency result is “inactive”.

Consider `Cc1csc(NC(=O)c2ccc(-c3ccc(Cl)cc3Cl)o2)n1`, for which the Potency was 5.17 µM (active).

For `COc1ccc(-c2nc3cnc(N(C)C)nc3n(Cc3cccs3)c2=O)cc1`, the Potency entry was “inactive”.

On to `COc1ccc2oc(=O)c(C(=O)N3CCCC3)cc2c1`, for which the Potency result was “inactive”.

As for `Nc1nc2c(Br)ccc(Br)c2cc1C(=O)NCCc1ccccc1`, the Potency result is “inactive”.

Take `CC(C)C(=O)NCc1cc(-c2ccc(Cl)cc2)no1`: the Potency entry is “inactive”.

Consider `COCCNc1nc2nonc2nc1N1CCCC1c1nccs1` (centres undefined), for which the Potency entry is “inactive”.

Consider `COC(=O)c1ccc(NC(=O)CCc2c(C)nc3c(c(C)nn3-c3ccc(C)cc3)c2C)cc1`, for which the Potency is 6.51 µM (active).

Turning to `Cc1ccc(NC(=O)CN2CCC(C(N)=O)CC2)cc1[N+](=O)[O-]`, the Potency result is “inactive”.

Turning to `O=C1CCC(C(=O)N2CCC(O)(c3ccccc3)CC2)CN1CCc1ccccc1` (centres undefined), the Potency entry was “inactive”.

Consider `CC(=O)c1sc(NC(=O)c2cccc3ccccc23)nc1C`, for which the Potency result was “inactive”.

For the compound `CC(C)CCN1CCN=C1N(C)C`, the Potency result was “inactive”.

On to `CC1(C)CC(=O)c2sc(N)nc2C1`, for which the Potency result was “inactive”.

Take `Cc1ccccc1-n1cc(CNC(=O)CC2C(=O)NCCN2C/C=C/c2ccccc2)cn1` (centres undefined): the Potency entry is “inactive”.

On to `CCCCN(C)C(=O)C1CCN(Cc2ccccn2)CC1`, for which the Potency entry is “inactive”.

Turning to `CCOc1ccc(CCNC(=O)COC(=O)C2CCN(S(=O)(=O)c3ccccc3)CC2)cc1OCC`, the Potency result is “inactive”.

On to `CCCCN1C(=O)/C(=C2/C=CC=CN2C)SC1=S`, for which the Potency result is “inactive”.

Take `COc1ccccc1CNC(=O)CS(=O)(=O)c1cccc2nsnc12`: the Potency entry is “inactive”.

`Cc1ccc(CN2CCN(Cc3cccc(C)n3)CC2CCO)cc1` (centres undefined): the Potency result was “inactive”.

On to `COc1ccc(NC(=O)CN2C(=O)NC(C)(c3ccccc3)C2=O)cn1` (centres undefined), for which the Potency result was “inactive”.

With `CCOc1ccc(C(=O)COC(=O)c2ccc(-n3cnnn3)cc2)cc1`, the Potency result is “inactive”.

Regarding `CCC1CN(CCNC(=O)c2cccc(C)n2)Cc2cc(OC)ccc2O1` (centres undefined), the Potency result was “inactive”.

`COc1ccc(-c2cc(-c3ccccc3)nc3c2COc2ccc(Cl)cc2-3)cc1`: the Potency entry was “inactive”.

As to `Cn1cnc([N+](=O)[O-])c1Sc1ccccc1`, the Potency is 23.1 µM (active).

Take `C=CCNC(=O)COC(=O)c1ccccc1C(=O)N(C)C1CCCCC1`: the Potency entry was “inactive”.

As for `O=C(CN1C(=O)c2ccc([N+](=O)[O-])cc2C1=O)Nc1nnc(C2CC2)s1`, the Potency entry is “inactive”.

For the compound `CCNC(=O)NNC(=O)C1CC(c2cccs2)=NO1` (centres undefined), the Potency result is “inactive”.

`COc1ccc(C(C(=O)NC2CCCCC2)N(C(=O)Cc2c[nH]c3ccccc23)c2ccccc2)cc1OC` (centres undefined): the Potency was 18.4 µM (active).

On to `CS(=O)(=O)N(Cc1ccccc1)c1ccc(C(=O)NN=C2CCCCCC2)cc1`, for which the Potency entry is “inactive”.

In the case of `Cc1ccc2nc(CN3CCN(S(=O)(=O)c4ccc(C)c(C)c4)CC3)oc2c1`, the Potency entry is “inactive”.

As to `CC(Nc1nc(C(F)(F)F)nc2ccccc12)c1cccs1` (centres undefined), the Potency is 20.6 µM (active).

For `NC(=O)c1ccsc1NC(=O)COC(=O)COc1ccc(C=O)cc1`, the Potency entry is “inactive”.

With `Cc1ccc(S(=O)(=O)NCCC(=O)Nc2cccc(S(N)(=O)=O)c2)cc1C`, the Potency entry was “inactive”.

Consider `CCCSc1nc2c(c(=O)n(C)c(=O)n2C)n1Cc1ccc(C)cc1`, for which the Potency was 16.4 µM (active).

With `CCOC(=O)C1CCN(S(=O)(=O)c2cc(F)ccc2OC)CC1`, the Potency result is “inactive”.

Turning to `CCOC(=O)c1sc(NC(=O)C2CSC3(C)CCC(=O)N23)nc1C` (centres undefined), the Potency result is “inactive”.

For the compound `COCC1CCCN(C(=O)c2ccc3oc(C(C)C)nc3c2)C1` (centres undefined), the Potency result was “inactive”.

On to `Cc1ccc(NC(=S)N/N=C2/CCCc3c(C)cc(C)cc32)cc1`, for which the Potency entry was “inactive”.

Consider `Cc1cc(Cl)c(S(=O)(=O)NCc2cccnc2)cc1OCC(N)=O`, for which the Potency result is “inactive”.

For the compound `CCOC(=O)c1ccc(NC(=O)CC2C(=O)N(c3ccccc3)C(=O)N2Cc2cccs2)cc1` (centres undefined), the Potency was 20.6 µM (active).

For `COc1cccc(NC(=O)CN(C)C(=O)Cc2ccc(Cl)cc2Cl)c1`, the Potency entry is “inactive”.

As to `Cc1ccc(NC(=O)C(Cc2ccccc2)NS(=O)(=O)c2ccc3c(c2)oc(=O)n3C)cc1C` (centres undefined), the Potency entry was “inactive”.

Turning to `CNc1nc2c(C)cccn2c(=O)c1C=Nc1ccc(OC)cc1`, the Potency entry was “inactive”.

With `CC(C)(CNC(=O)Cc1ccc(Cl)cc1Cl)N1CCOCC1`, the Potency result is “inactive”.

For the compound `COC(=O)C1CCN(C(=O)COC(=O)c2cc(S(=O)(=O)N3CCOCC3)ccc2C)CC1`, the Potency result is “inactive”.

As for `CC(NC(=O)Cn1cc(C(F)(F)F)cc(Cl)c1=O)c1ccccc1` (centres undefined), the Potency result was “inactive”.

In the case of `O=C1CCCC(O)=C1C=NCCc1ccccc1`, the Potency result is “inactive”.

For `COc1ccc(OC)c(NC(=O)Cn2c(=O)n(Cc3ccccc3)c(=O)c3ccccc32)c1`, the Potency result is “inactive”.

Consider `O=C(CN1C(=O)C2C3C=CC(C3)C2C1=O)NCC1COc2ccccc2O1` (centres undefined), for which the Potency entry is “inactive”.
